# Assay results from PubChem BioAssay AID1259389 (Center for Chemical Genomics, University of Michigan, 2018).
# Screen size: about 100,000 compounds; about 620 (0.62%) were called active. This is one part of a sample in which actives are shown more often than they occur. A number with no mark means an inactive call. How the source made its calls: active means z-score of 3 or more in at least 2 runs; inactive means the rest.
# Assay: TAR RNA-Tat peptide displacers, HIV-1, primary screen, biochemical, FRET, FAM/TAMRA-labeled Tat (AID 1259389)
# Details: HIV-1 TAR RNA, Tat peptide displacement FRET; stronger effect = higher value
row,SMILES,z-score
1,COc1ccc(C2CC(=O)C3=C(C2)Nc2ccccc2NC3c2cccc(Cl)c2)cc1 (stereo unspecified),-1.58
2,Cc1nc2c3cccnc3nn2c(C)c1CCC(=O)NC1CCCCC1,0.03
3,CSc1cccc(NC(=O)N2c3ccccc3NC3=C(C(=O)CCC3)C2c2ccco2)c1 (stereo unspecified),0.6
4,COC(=O)C(=O)c1c(-c2ccc(Br)cc2)[nH]c2ccccc12,1.05
5,Cc1nc(S(=O)(=O)Nc2ccc(C(C)C)cc2)cn1C,1.64
6,CCCNS(=O)(=O)c1ccc2c(c1)oc(=O)n2CC(=O)OCC,-3.16
7,Cc1cccc(C)c1OCc1cc(=O)n2nc(-c3ccco3)sc2n1,36.5 (active)
8,COc1cc(C2CC(=O)N3CN(c4ccccc4)CSC3=C2C#N)ccc1O (stereo unspecified),31.5 (active)
9,Cc1ccc(-c2ncnc3c(C#N)c4ccccn4c23)cc1,2.39
10,CC1CCC(NC(=O)C2(C)Cn3c(cc4occc43)C(=O)N2CCN(C)C2CCCCC2)CC1 (stereo unspecified),0.99
11,Cc1cccc(C(=O)OCc2cc(=O)n3nc(C)sc3n2)c1,-0.36
12,Cc1cc(NS(=O)(=O)c2ccc(-n3cccn3)cc2)ccc1Br,0.31
13,Cc1cc(-c2ccc(S(=O)(=O)N3CCc4ccccc4C3)s2)on1,0.06
14,COc1cccc(OCc2cc(=O)n3nc(C)sc3n2)c1,-0.36
15,CN(C)c1ccc(NC(=O)CSc2nc(-c3ccco3)cc(C(F)(F)F)n2)cc1,0.28
16,COc1ccc(N2CSC3=C(C#N)C(c4cccc(Br)c4)CC(=O)N3C2)cc1 (stereo unspecified),-0.77
17,O=C(Cn1c(=O)sc2ccccc21)NCCC1=CCCCC1,0.76
18,CN1C(C(=O)N2CCCc3ccccc32)=CC(c2ccc3c(c2)OCO3)=NS1(=O)=O,2.14
19,CCCCN(C)S(=O)(=O)c1cc(-c2cc(C)no2)ccc1CC,2.74
20,Cc1nc2nc(N3C(=O)CCC3=O)[nH]n2c(=O)c1C,0.34
21,CCOC(=O)c1noc2nc(C)nc(Nc3ccccc3)c12,0.17
22,COc1ccc(N2C(=O)C3CCCN3C2c2cccc(OC)c2)cc1 (stereo unspecified),-0.15
23,O=C(NCc1cccnc1)c1ccc(CN2CC(=O)N3CCCC3C2=O)cc1 (stereo unspecified),1.95
24,CCOc1ccc(C2CC(=O)N3CN(c4ccc(OC)cc4OC)CSC3=C2C#N)cc1OC (stereo unspecified),-4.55

row,SMILES,z-score
1,COc1cc(C)c(S(=O)(=O)N2CCc3cc4cc(C)ccc4nc32)cc1C,-1.52
2,COc1ccccc1N1CCN(Cc2cc(=O)n3nc(C4CCCCC4)sc3n2)CC1,0.09
3,O=C(NC1CCCC1)c1ccc2c(=O)[nH]c3c(C(=O)NCC4CCCO4)sc(=S)n3c2c1 (stereo unspecified),9.34
4,CN1C(=O)C[C@H](C(=O)O)C1c1cccnc1 (stereo partly specified),1.8
5,O=C(Nc1nccs1)c1cc(-c2ccc(Cl)cc2)on1,15.3
6,Cc1ccc(C)c(N2CCN(c3ncnc4sc(C(=O)O)c(C)c34)CC2)c1,4.41 (active)
7,CCOc1cccc2c1N[C@@H](c1ccc(C(=O)O)cc1)[C@H]1CC=C[C@@H]21,21.4 (active)
8,COc1cccc(-c2n[nH]c3c2C(c2cccs2)NC3=O)c1 (stereo unspecified),0.03
9,CCOc1ccc2nc(Nc3nc(C)c(CC)c(=O)[nH]3)nc(C)c2c1,2.61
10,Cc1[nH]c2ccccc2c1C(=O)C(=O)N(C)c1ccccc1,-0.5
11,CCC(C)NC(=O)c1ccc(CN2C(=O)C(C)=C(c3ccc(C)cc3)S2(=O)=O)cc1 (stereo unspecified),1.92
12,NC(=O)Cn1c(=O)n(Cc2ccc(Cl)cc2)c(=O)c2cccnc21,-0.39
13,Cc1nn(C)c(C)c1CNC(=O)Cn1c(-c2cccs2)cc2cc(Cl)ccc21,0.84
14,Cc1ccc(Nc2ncnc3c2cnn3C)c(C)c1,0.03
15,COc1cccc(Nc2c(O)c(=O)c2=O)c1,-0.8
16,Cn1c(=O)oc2cc(S(=O)(=O)N3CCC(C(=O)NCCC4=CCCCC4)CC3)ccc21,-0.51
17,CCOC(=O)C1CCN(C2C(=O)c3ccccc3N2C(C)=O)CC1 (stereo unspecified),1.39
18,CCCOC(=O)C1=C(C)Nc2nnnn2C1c1cc(Br)ccc1OC (stereo unspecified),-6.75
19,CCOC(=O)c1[nH]c(C)c(C(=O)NC2CCCC(C)C2C)c1C (stereo unspecified),0.78
20,O=C(NCc1ccc2c(c1)OCO2)C(=O)c1c[nH]c2ccccc12,-0.39
21,CCN(CC)c1nc2c(S(=O)(=O)c3ccc(Cl)cc3)nnn2c2ccsc12,-1.01
22,CCCS(=O)(=O)Nc1cccc(-c2cn3ccsc3n2)c1,15.9 (active)
23,CC(=O)N1N=C(c2cc(C3CC3)nc3ccccc23)OC1c1ccc(F)cc1 (stereo unspecified),21.6 (active)
24,CC(C)OCCCNc1c(-c2ccc(C(C)C)cc2)c(=O)c1=O,10.9 (active)

row,SMILES,z-score
1,CCOC(=O)C1=C(C)NC2=C(C(=O)C(C(=O)OC)C(C)C2)C1c1ccc(C)s1 (stereo unspecified),1.89
2,CCCC1CNc2cc(C)ccc2O1 (stereo unspecified),2.06
3,CSc1nnc(-c2nonc2NC(C)=O)n1C,0.81
4,Cc1nc2ccccc2n1CCNS(=O)(=O)c1ccc2c(c1)oc(=O)n2C,3.26 (active)
5,CCOCc1nc(N2CCOCC2)sc1C(=O)NCc1ccco1,1.59
6,Cc1ccc(Nc2nc(NCc3ccco3)nc3c2cnn3C)c(C)c1,3.66 (active)
7,O=C1CSc2ccc(S(=O)(=O)NCc3ccccc3)cc2N1,0.46
8,O=C(Nc1nc2nc(-c3ccccc3)cc(=O)n2[nH]1)C1CCCCC1,0.88
9,c1ccc(-c2nnc3sc(-c4ccc5c(c4)OCCO5)nn23)cc1,-0.37
10,Cc1ccc(S(=O)(=O)Nc2ccc3[nH]c(=O)oc3c2)cc1C,0.9
11,C=CCOc1ccc(C2c3c(oc4ccc(F)cc4c3=O)C(=O)N2CCOC)cc1 (stereo unspecified),2.08
12,Cc1cc(C)cc(NC2c3ncccc3C(=O)N2c2ccccc2)c1 (stereo unspecified),-1.21
13,CC1CCCCN1CCCNC(=O)c1noc2c1CCc1sccc1-2 (stereo unspecified),1.13
14,Cc1cccc(-n2nc(C)c3c(C)cc(=O)oc32)c1,-1.35
15,COc1cc(C2OC(c3ccc(Br)cc3)=NN2C(C)=O)ccc1OC(C)=O (stereo unspecified),1.63
16,C#CCSc1nc2c(c(=O)[nH]1)C(c1ccc(O)c(O)c1)CC(=O)N2 (stereo unspecified),26.9 (active)
17,Cc1cc2c3c([nH]c2cc1S(=O)(=O)Nc1ccccc1F)CC(C)(C)CC3=O,0.08
18,CC(C)NC(=O)c1sc(=S)n2c1[nH]c(=O)c1ccc(C(=O)NCCN(C)C)cc12,7.52 (active)
19,O=C(CSc1ccc(-c2cccs2)nn1)Nc1ccc(Br)cc1,2.14
20,Cc1cc(NS(=O)(=O)c2ccc3[nH]c(=O)ccc3c2)ccc1Br,3.75 (active)
21,CCc1nc2nc(CSc3nc4ccc(NC(=O)c5ccco5)cc4s3)cc(=O)n2[nH]1,4.94 (active)
22,CCOc1ccc2nc(Nc3ncc4c(n3)CC(c3ccco3)CC4=O)nc(C)c2c1 (stereo unspecified),13.8 (active)
23,c1ccc(CSc2nnc(-c3ccco3)c(-c3ccco3)n2)cc1,8.76 (active)
24,COc1cc(Br)c(CCn2c(=O)[nH]c(=O)c3sc(N)nc32)cc1OC,28.5 (active)

row,SMILES,z-score
1,COc1ccc(-c2nc3sccn3c2Nc2ccc(Cl)cc2)cc1,0.26
2,CSc1cccc(N2CC(c3nc4ccccc4n3CCN3CCOCC3)CC2=O)c1 (stereo unspecified),1.11
3,O=c1c(N2CCN(C/C=C/c3ccccc3)CC2)csc2ccc(Cl)cc12,-2.75
4,COc1ccc(-c2nnc(-c3ccccc3)o2)cc1S(=O)(=O)N1CCc2ccccc2C1,0.08
5,CCOc1ccc(/C=C/c2nc(C#N)c(N3CCNCC3)o2)cc1,0.65
6,Cc1ccsc1CCNC(=O)CCS(=O)(=O)c1ccc2c(c1)CC(C)N2C(=O)C1CC1 (stereo unspecified),-0.02
7,O=S(=O)(c1ccc(Cl)cc1)c1nnn2c1nc(NC1CCCC1)c1sccc12,7.09 (active)
8,O=C(CSc1nnc2c3ccccc3nc(-c3ccccc3)n12)Nc1ccccc1,0.64
9,CCCC(=O)Nc1ccc2nc(SCc3cc(=O)n4nc(C)sc4n3)sc2c1,0.47
10,COC(=O)c1ccc2c(=O)n3nc(Nc4ccc(F)c(F)c4)sc3nc2c1,-0.18
11,COc1cc(NC(=O)NCC2CCCO2)cc2sc(NS(=O)(=O)c3ccccc3)nc12 (stereo unspecified),0.36
12,NC(=O)Cn1c(=O)n(CCCCC(=O)NCc2ccco2)c(=O)c2ccccc21,-0.85
13,Brc1ccccc1C1Nc2cccc3cccc(c23)N1,5.65 (active)
14,CCc1ccc(C2CC(=O)Nc3c2c(C)nn3-c2nc3ccccc3[nH]2)s1 (stereo unspecified),1.63
15,CC1CCC(NC(=O)C2(C)Cn3c(cc4occc43)C(=O)N2c2ccc(Cl)cc2)CC1 (stereo unspecified),5.26 (active)
16,CCSc1nc2c(c(=O)[nH]1)C(c1ccc(OC)c(Br)c1)CC(=O)N2 (stereo unspecified),1.43
17,COc1ccccc1C1Nc2ccc(C(=O)O)cc2C2C3CCC(C3)C12 (stereo unspecified),8.02
18,Cc1ccc(-c2nnc3sc(-c4ccccn4)nn23)cc1,1.2
19,Cc1nc(-c2ccc(C)c(S(=O)(=O)Nc3ccc(Cl)cc3F)c2)cs1,1.67
20,C=C(C)COc1ccc2oc(C)c(C(=O)OCC)c2c1,0.55
21,Cc1ccc(-c2nc(CSCC(=O)NC3CC3)no2)cc1,0.42
22,COc1cccc(C2Nc3cccc4cccc(c34)N2)c1OC,3.46
23,CCCCc1nn2c(=O)cc(CSc3n[nH]c(CC(C)C)n3)nc2s1,-1.13
24,CCc1cccc(NS(=O)(=O)c2ccc(/C=C/c3onc(C)c3[N+](=O)[O-])cc2)c1,1.16
